Beta2AR agonist – activates human beta-2 adrenergic receptor causing internalization. P07550. Am2.2-beta2AR cells, FAP receptor internalization, flow cytometry. response, % (concentration not given with the values). hit rate 0.43% among 340,000;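 active means response above a set limit, near 3 SD of response in nonfluorescent compounds, cut at about 42% in these data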
GRK2 inh – blocks RNA aptamer binding to human GRK2; P25098; bead flow cytometry, FAM-aptamer displacement from GRK2; inhibition of aptamer binding, % at 10 µM; hit rate 0.59% among 330,000; AID 488847;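 active means inhibition of aptamer binding above 40%, roughly 3 SD of noise, on plates passing a quality check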;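 further: median bead fluorescence of bound FAM aptamer so fluorescent compounds give negative values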
Target sequence (P25098 whole entry, looked up): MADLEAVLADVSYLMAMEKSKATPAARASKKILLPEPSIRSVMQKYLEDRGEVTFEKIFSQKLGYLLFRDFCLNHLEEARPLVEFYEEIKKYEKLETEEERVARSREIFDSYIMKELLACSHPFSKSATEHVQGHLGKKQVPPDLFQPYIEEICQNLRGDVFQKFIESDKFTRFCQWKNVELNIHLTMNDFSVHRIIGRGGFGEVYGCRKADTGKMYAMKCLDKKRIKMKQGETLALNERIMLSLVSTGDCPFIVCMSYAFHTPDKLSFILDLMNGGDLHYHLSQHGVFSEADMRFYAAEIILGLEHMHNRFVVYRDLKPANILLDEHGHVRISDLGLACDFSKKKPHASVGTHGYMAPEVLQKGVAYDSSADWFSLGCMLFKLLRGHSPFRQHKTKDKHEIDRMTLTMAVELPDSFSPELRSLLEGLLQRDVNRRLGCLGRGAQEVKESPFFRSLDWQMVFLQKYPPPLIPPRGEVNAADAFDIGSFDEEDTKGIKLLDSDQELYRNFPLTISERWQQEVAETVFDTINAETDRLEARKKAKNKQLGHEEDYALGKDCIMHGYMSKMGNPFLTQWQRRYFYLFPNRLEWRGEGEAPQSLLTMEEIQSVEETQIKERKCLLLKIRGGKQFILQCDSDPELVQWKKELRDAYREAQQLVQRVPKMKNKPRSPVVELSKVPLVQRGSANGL
MEKK2wt PB1 HTS – raises or lowers MEK5 binding to wildtype human MEKK2 PB1 domain | Q9Y2U5 | bead flow cytometry, Alexa488-MEK5 binding to MEKK2 WT; actives lie on both sides | binding response (% of control), % at 10 µM | hit rate 1.1% among 290,000; in the data active means binding response below about 67% or above about 130%
MEKK2 mut-MEK5 – signal of MEK5 binding to mutant human MEKK2 PB1 domain. AID 1530. percent response, % at 10 µM. hit rate 0.35% among 290,000. bead flow cytometry, Alexa488-MEK5 binding to MEKK2 mutant; in the data active means percent response above about 24%, passing the limit was not always enough
MEKK3 PB1 HTS – raises or lowers MEK5 binding to the human MEKK3 PB1 domain. Q99759. bead-based flow cytometry, Alexa488-MEK5 binding to MEKK3; actives lie on both sides; 0 = blocked by unlabeled MEK5, 100 = vehicle. binding response (% of control), % at 10 µM. hit rate 1.4% among 290,000. AID 1529;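 active means binding response more than 3 SD above or below the average of its plate-row segment, actives on both sides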;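 further: Alexa488 bead fluorescence after subtracting the streptavidin-only scavenger bead signal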
MEKK2wt confirm – raises or lowers MEK5 binding to wildtype human MEKK2, retest; binding response (% of control), % at 10 µM; hit rate 2.4% among 5,900; bead flow cytometry, Alexa488-MEK5 binding to MEKK2 WT; actives lie on both sides; AID 1892; shares compounds with MEKK3 PB1 HTS; in the data active means binding response below about 16% or above about 210%; inactive means in between
MEKK2mut confirm – signal of MEK5 binding to mutant human MEKK2, retest | percent response, % at 10 µM | shares compounds with MEKK3 PB1 HTS | bead flow cytometry, Alexa488-MEK5 binding to MEKK2 mutant | hit rate 2% among 5,900; in the data active means percent response mostly above about 71%, no sharp cut-off; inactive means mostly below about 38%;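 further: higher means compound restores mutant binding toward wildtype level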
MEKK3-MEK5 inh – confirmation of inhibitors of MEK5 binding to human MEKK3 | shares compounds with MEKK3 PB1 HTS | bead flow cytometry, Alexa488-MEK5 binding to MEKK3; hits give low values | binding response (% of control), % at 10 µM | hit rate 1.8% among 5,900 | AID 1894;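 active means binding response below 72% of control, or above a set upper limit, though filed actives all read lower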;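 further: 100% = DMSO only wells and 0% = binding blocked by excess unlabeled MEK5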
An asterisk follows results filed as active; [ ] = remark or other dose. The list is not random: actives were taken first. Their share in the collection is about 2.9%.

Results for O=C(O)CCn1nnc2ccccc21 ?
Beta2AR agonist: -3; GRK2 inh: 0; MEKK2wt PB1 HTS: 95; MEKK2 mut-MEK5: -5; MEKK3 PB1 HTS: 92

Results for CCOc1cc(NC(=S)NCC2CCCO2)c(OCC)cc1NC(=O)c1ccccc1C (configuration not stated) ?
Beta2AR agonist: 8; GRK2 inh: 1; MEKK2wt PB1 HTS: 98; MEKK2 mut-MEK5: -3; MEKK3 PB1 HTS: 103

What do the screens show for `CC(C)NS(=O)(=O)c1ccc(CCC(=O)Nc2ccc3c(c2)OCCO3)cc1`?
Beta2AR agonist: -1; GRK2 inh: 1; MEKK2wt PB1 HTS: 114; MEKK2 mut-MEK5: 3; MEKK3 PB1 HTS: 164*; MEKK2wt confirm: 101; MEKK2mut confirm: -2; MEKK3-MEK5 inh: 95

Results for Cc1cc(SCc2ccccc2)nc(=O)[nH]1 ?
Beta2AR agonist: 3; GRK2 inh: 1; MEKK2wt PB1 HTS: 2.0*[inhibitor]; MEKK2 mut-MEK5: -17; MEKK3 PB1 HTS: 2.0*[inhibitor]; MEKK2wt confirm: 94; MEKK2mut confirm: -1; MEKK3-MEK5 inh: 91

What do the screens show for `COc1ccc(N2CCN(C(=O)C3(C)CC3(Cl)Cl)CC2)cc1` (configuration not stated)?
Beta2AR agonist: -8; GRK2 inh: 0; MEKK2wt PB1 HTS: 100; MEKK2 mut-MEK5: 1; MEKK3 PB1 HTS: 77

Results for O=C(COc1ccc(C(=O)Nc2ccc(Cl)cc2)cc1)NCc1ccccc1 ?
Beta2AR agonist: -1; GRK2 inh: 0; MEKK2wt PB1 HTS: 109; MEKK2 mut-MEK5: 1; MEKK3 PB1 HTS: 155*; MEKK2wt confirm: 98; MEKK2mut confirm: 3; MEKK3-MEK5 inh: 102

Results for CC(Oc1ccc(Cl)cc1Cl)c1ccn[nH]1 (configuration not stated) ?
Beta2AR agonist: 3; GRK2 inh: 0; MEKK2wt PB1 HTS: 100; MEKK2 mut-MEK5: 6; MEKK3 PB1 HTS: 101

How did O=C(N/N=C/c1cccc(F)c1)c1ccc(Cl)cc1 do in these assays?
Beta2AR agonist: 5; GRK2 inh: 0; MEKK2wt PB1 HTS: 101; MEKK2 mut-MEK5: -2; MEKK3 PB1 HTS: 104

What do the screens show for `O=C(Nc1cccc(S(=O)(=O)N2CCCCCC2)c1)c1ccc2c(c1)OCO2`?
Beta2AR agonist: 1; GRK2 inh: 2; MEKK2wt PB1 HTS: 105; MEKK2 mut-MEK5: -1; MEKK3 PB1 HTS: 140*; MEKK2wt confirm: 101; MEKK2mut confirm: -3; MEKK3-MEK5 inh: 106

Results for COc1ccccc1N(C)C(=O)c1cc(S(=O)(=O)N2CCCC2)cn1C ?
Beta2AR agonist: -1; GRK2 inh: 1; MEKK2wt PB1 HTS: 98; MEKK2 mut-MEK5: 3; MEKK3 PB1 HTS: 100

Results for NNC(=O)[C@@H]1C[C@@H]1c1ccccc1 ?
Beta2AR agonist: -5; GRK2 inh: 6; MEKK2wt PB1 HTS: 111; MEKK2 mut-MEK5: 0; MEKK3 PB1 HTS: 153*; MEKK2wt confirm: 84; MEKK2mut confirm: -13; MEKK3-MEK5 inh: 84

Results for CCOC(=O)c1c(-c2ccccc2)oc2ccc(OCC(=O)NNC(=O)CCC(=O)O)cc12 ?
Beta2AR agonist: -14; GRK2 inh: 0; MEKK2wt PB1 HTS: 9.0*[inhibitor]; MEKK2 mut-MEK5: -49; MEKK3 PB1 HTS: 5.0*[inhibitor]; MEKK2wt confirm: 94; MEKK2mut confirm: -3; MEKK3-MEK5 inh: 94

How did CCC(=O)Nc1ccc(C(=O)NNC(=O)C2CCCCC2)cc1 do in these assays?
Beta2AR agonist: -2; GRK2 inh: 3; MEKK2wt PB1 HTS: 98; MEKK2 mut-MEK5: -1; MEKK3 PB1 HTS: 99

What do the screens show for `Cc1ccc(-n2nc3c(c2NC(=O)c2ccc4c(c2)OCO4)CS(=O)(=O)C3)cc1C`?
Beta2AR agonist: -6; GRK2 inh: 0; MEKK2wt PB1 HTS: 102; MEKK2 mut-MEK5: 3; MEKK3 PB1 HTS: 101

What do the screens show for `COc1ccc(NC(=O)C(c2cc3c(cc2[N+](=O)[O-])OCO3)N2CCN(C=O)CC2)cc1` (configuration not stated)?
Beta2AR agonist: -2; GRK2 inh: 4; MEKK2wt PB1 HTS: 3.0*[inhibitor]; MEKK2 mut-MEK5: -12; MEKK3 PB1 HTS: 2.0*[inhibitor]; MEKK2wt confirm: 101; MEKK2mut confirm: 6; MEKK3-MEK5 inh: 104

How did Cn1c(SCC(=O)N2CCN(S(=O)(=O)c3ccccc3)CC2)nc2ccccc21 do in these assays?
Beta2AR agonist: 2; GRK2 inh: 2; MEKK2wt PB1 HTS: 108; MEKK2 mut-MEK5: 6; MEKK3 PB1 HTS: 109

How did Cn1c(COc2ccccc2)nnc1SCC(=O)Nc1ccc(S(N)(=O)=O)cc1 do in these assays?
Beta2AR agonist: 1; GRK2 inh: 0; MEKK2wt PB1 HTS: 89; MEKK2 mut-MEK5: -7; MEKK3 PB1 HTS: 82

How did CC(C)COc1ccc(C(=O)Nc2ccc([N+](=O)[O-])cc2)cc1 do in these assays?
Beta2AR agonist: 8; GRK2 inh: 2; MEKK2wt PB1 HTS: 100; MEKK2 mut-MEK5: -1; MEKK3 PB1 HTS: 102

How did Cc1ccc(CN2CCN(CC(=O)NCCCN3CCN(c4ccc(F)cc4)CC3)C2=O)cc1 do in these assays?
Beta2AR agonist: 1; GRK2 inh: 0; MEKK2wt PB1 HTS: 136; MEKK2 mut-MEK5: 24*; MEKK3 PB1 HTS: 104; MEKK2wt confirm: 133; MEKK2mut confirm: 7; MEKK3-MEK5 inh: 103

Results for O=C(Cc1ccsc1)Nc1ccc(S(=O)(=O)C(F)F)cc1 ?
Beta2AR agonist: -11; GRK2 inh: 1; MEKK2wt PB1 HTS: 99; MEKK2 mut-MEK5: -6; MEKK3 PB1 HTS: 95

How did COc1ccc(N(CC(=O)N2CCN(c3ccc(F)cc3)CC2)S(=O)(=O)c2c(C)n[nH]c2C)cc1 do in these assays?
Beta2AR agonist: 20; GRK2 inh: 0; MEKK2wt PB1 HTS: 108; MEKK2 mut-MEK5: -1; MEKK3 PB1 HTS: 128*; MEKK2wt confirm: 95; MEKK2mut confirm: -8; MEKK3-MEK5 inh: 98

Results for c1ccc(CN2CCC(Nc3nc(-c4cccs4)nc4ccccc34)CC2)cc1 ?
Beta2AR agonist: 13; GRK2 inh: 0; MEKK2wt PB1 HTS: 188*; MEKK2 mut-MEK5: 27; MEKK3 PB1 HTS: 116; MEKK2wt confirm: 173; MEKK2mut confirm: 40; MEKK3-MEK5 inh: 112

What do the screens show for `C/C=C1\COC(C(=O)NCCCN2CCCC2=O)(C(F)(F)F)C=C1C=C(C)C` (configuration not stated)?
Beta2AR agonist: -4; GRK2 inh: 1; MEKK2wt PB1 HTS: 85; MEKK2 mut-MEK5: -7; MEKK3 PB1 HTS: 78*[inhibitor]; MEKK2wt confirm: 105; MEKK2mut confirm: 19; MEKK3-MEK5 inh: 107

How did CCN(CC)S(=O)(=O)c1ccc(C)c(NC(=O)Cn2cnc3cc([N+](=O)[O-])ccc3c2=O)c1 do in these assays?
Beta2AR agonist: -14; GRK2 inh: 0; MEKK2wt PB1 HTS: 70; MEKK2 mut-MEK5: -15; MEKK3 PB1 HTS: 69*[inhibitor]; MEKK2wt confirm: 96; MEKK2mut confirm: -2; MEKK3-MEK5 inh: 96

High-throughput results: PubChem, NMMLSC
